Laboratory results reported in PubChem BioAssay (NCI).
Compounds without any hit were thinned out: in the full panel of roughly 83,000, 20% have a hit.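 Step 1: grow cells in 96-well plates. Step 2: add test compound at a single concentration. Step 3: incubate 48 h. Step 4: record percent growth.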 The source made the active and inactive calls. Rule for the calls: active = growth percent below 10; inactive = the rest.

Key:
Experiment in all cases: NCI-60 one-dose screen, 48 h (100 = growth as untreated, 0 = no growth, -100 = all killed)
Conditions in all cases: 10 µM unless noted
HCT-15 colon = test system: HCT-15 colon
HT29 colon = test system: HT29 colon
SNB-75 CNS = test system: SNB-75 CNS
SNB-19 CNS = test system: SNB-19 CNS
U251 CNS = test system: U251 CNS
PC-3 prostate = test system: PC-3 prostate
SK-MEL-5 melanoma = test system: SK-MEL-5 melanoma
LOX IMVI melanoma = test system: LOX IMVI melanoma
SK-MEL-2 melanoma = test system: SK-MEL-2 melanoma
EKVX NSCLC = test system: EKVX NSCLC
SN12C renal = test system: SN12C renal
UO-31 renal = test system: UO-31 renal
TK-10 renal = test system: TK-10 renal
ACHN renal = test system: ACHN renal
CAKI-1 renal = test system: CAKI-1 renal
A498 renal = test system: A498 renal
CCRF-CEM leukemia = test system: CCRF-CEM leukemia
MOLT-4 leukemia = test system: MOLT-4 leukemia
UACC-62 melanoma = test system: UACC-62 melanoma
SK-MEL-28 melanoma = test system: SK-MEL-28 melanoma

Measured: growth

Clc1ccc(Cn2cc(-c3nc4ccc(Br)nc4n3Cc3ccc(Cl)cc3)c3cccnc32)cc1
inactive: HCT-15 colon 87.2% | HT29 colon 96.3% | SNB-75 CNS 64.1% | SNB-19 CNS 89.2% | U251 CNS 94.8% | PC-3 prostate 65.7% | SK-MEL-5 melanoma 74.3% | LOX IMVI melanoma 85.4% | SK-MEL-2 melanoma 89.2% | EKVX NSCLC 77.8% | SN12C renal 86.8% | UO-31 renal 51.7% | TK-10 renal 112% | ACHN renal 75% | CAKI-1 renal 82% | A498 renal 76.4% | CCRF-CEM leukemia 78.6% | MOLT-4 leukemia 59.3%

COC(=O)CNc1nc(N(C)O)nc(N(C)O)n1
inactive: HCT-15 colon 30.4% | HT29 colon 41.7% | SNB-75 CNS 96.4% | SNB-19 CNS 47.6% | U251 CNS 36.5% | PC-3 prostate 37.9% | UACC-62 melanoma 42.9% | LOX IMVI melanoma 33.4% | SK-MEL-28 melanoma 42% | SK-MEL-2 melanoma 113% | EKVX NSCLC 48.2% | SN12C renal 49.8% | UO-31 renal 35.6% | TK-10 renal 49.6% | ACHN renal 23.8% | CAKI-1 renal 34.1% | A498 renal 34.5% | CCRF-CEM leukemia 15.5% | MOLT-4 leukemia 25.9%

O=C1c2cc3c(cc2-c2c1c1ccc(F)cc1c(=O)n2CCCN1CCOCC1)OCO3
active: LOX IMVI melanoma 8.74% | ACHN renal 4.58%
inactive: HCT-15 colon 72.5% | HT29 colon 42% | SNB-75 CNS 53.9% | SNB-19 CNS 39.1% | U251 CNS 14.2% | PC-3 prostate 60% | UACC-62 melanoma 13.3% | SK-MEL-28 melanoma 80.1% | SK-MEL-2 melanoma 82.1% | EKVX NSCLC 82.4% | SN12C renal 33.2% | UO-31 renal 35.9% | TK-10 renal 106% | CAKI-1 renal 17.2% | A498 renal 59% | CCRF-CEM leukemia 19.6%

COc1ccc(O)c(-c2cc(-c3ccc(Cl)cc3)c(C#N)c(=O)[nH]2)c1
inactive: HCT-15 colon 66.5% | HT29 colon 75.7% | SNB-75 CNS 62.7% | SNB-19 CNS 69.7% | U251 CNS 46.6% | PC-3 prostate 55.6% | SK-MEL-5 melanoma 57.7% | LOX IMVI melanoma 63.2% | SK-MEL-2 melanoma 37.9% | EKVX NSCLC 105% | SN12C renal 77% | UO-31 renal 55% | TK-10 renal 87.3% | ACHN renal 78.1% | CAKI-1 renal 73.3% | A498 renal 79.6% | CCRF-CEM leukemia 37.2% | MOLT-4 leukemia 57.8%

O=S(=O)(NCCCNc1cc(-c2cn(-c3ccccc3)nc2-c2cccc(O)c2)ccn1)c1ccc(F)cc1
active: HCT-15 colon 6.54% | HT29 colon 0.761%
inactive: SNB-75 CNS 46.3% | SNB-19 CNS 57.4% | U251 CNS 31.3% | PC-3 prostate 23% | SK-MEL-5 melanoma 31.4% | LOX IMVI melanoma 18.9% | SK-MEL-2 melanoma 44.7% | EKVX NSCLC 51.2% | SN12C renal 47.3% | UO-31 renal 21.9% | TK-10 renal 50.6% | ACHN renal 32.8% | CAKI-1 renal 41.4% | A498 renal 34.3% | CCRF-CEM leukemia 19.4% | MOLT-4 leukemia 18.8%

Oc1cccc2ccc(N/N=C/c3cc(CN4CCCCC4)c(O)c4ncccc34)nc12
active: U251 CNS -1.42% | PC-3 prostate 5.8% | UACC-62 melanoma 8.94% | LOX IMVI melanoma -58.4% | SK-MEL-2 melanoma -4.78% | UO-31 renal -19% | ACHN renal -28.9% | CAKI-1 renal 6.88% | MOLT-4 leukemia 7.17%
inactive: HCT-15 colon 20.6% | HT29 colon 14.7% | SNB-75 CNS 27.4% | SNB-19 CNS 19.9% | SK-MEL-28 melanoma 23% | EKVX NSCLC 20% | SN12C renal 17.6% | TK-10 renal 32.5% | A498 renal 38.9% | CCRF-CEM leukemia 10.7%

Fc1ccc(Nc2ccc3c(OCCCN4CCOCC4)cccc3n2)cc1F
inactive: HCT-15 colon 34% | SNB-75 CNS 66.6% | SNB-19 CNS 90.5% | U251 CNS 64.2% | PC-3 prostate 80.5% | UACC-62 melanoma 62.4% | SK-MEL-28 melanoma 80.4% | SK-MEL-2 melanoma 95.2% | EKVX NSCLC 81.4% | SN12C renal 81.6% | UO-31 renal 63.8% | TK-10 renal 92.4% | ACHN renal 78.3% | CAKI-1 renal 82.3% | A498 renal 69.7% | CCRF-CEM leukemia 69.4% | MOLT-4 leukemia 53%
active: HT29 colon 6.29% | LOX IMVI melanoma 6.82%

CC(=O)OCCCCCCn1c2ccccc2c2c3c(c4c5ccccc5n(C)c4c21)C(=O)N(O)C3=O
active: LOX IMVI melanoma 5.8% | CAKI-1 renal 4.21%
inactive: HCT-15 colon 69.5% | HT29 colon 23.7% | SNB-75 CNS 101% | SNB-19 CNS 77.5% | U251 CNS 58.4% | PC-3 prostate 52.9% | SK-MEL-5 melanoma 41.7% | SK-MEL-2 melanoma 84.6% | EKVX NSCLC 98.6% | SN12C renal 70% | UO-31 renal 50% | TK-10 renal 80.6% | ACHN renal 74.9% | A498 renal 52.9% | CCRF-CEM leukemia 34.3% | MOLT-4 leukemia 10.9%

CC1(C)c2ccccc2C(=O)C1(Br)Cc1ccccc1 (stereo not given)
inactive: HCT-15 colon 71.3% | HT29 colon 67.4% | SNB-75 CNS 78.8% | SNB-19 CNS 81.1% | U251 CNS 91% | PC-3 prostate 77.4% | UACC-62 melanoma 78.3% | LOX IMVI melanoma 78.7% | SK-MEL-28 melanoma 95.8% | SK-MEL-2 melanoma 103% | EKVX NSCLC 94.5% | SN12C renal 95.4% | UO-31 renal 56.6% | TK-10 renal 105% | ACHN renal 87.7% | CAKI-1 renal 50.5% | A498 renal 89.7% | CCRF-CEM leukemia 26.4% | MOLT-4 leukemia 16.4%

O=S(=O)(NCCNc1cc(-c2cn(-c3ccccc3)nc2-c2cccc(O)c2)ccn1)c1ccc(C(F)(F)F)cc1
active: HT29 colon 4.36% | UO-31 renal -39.8% | CAKI-1 renal -1.88% | MOLT-4 leukemia 4.81%
inactive: HCT-15 colon 28.5% | SNB-75 CNS 49.7% | SNB-19 CNS 54.4% | U251 CNS 36.5% | PC-3 prostate 22.6% | SK-MEL-5 melanoma 36.9% | LOX IMVI melanoma 23.5% | SK-MEL-2 melanoma 56.2% | EKVX NSCLC 52.3% | SN12C renal 33.9% | TK-10 renal 59.9% | ACHN renal 18.3% | A498 renal 52.6% | CCRF-CEM leukemia 16.9%

O=C(CCCCCn1c2ccccc2c2c3c(c4c5ccccc5[nH]c4c21)C(=O)N(O)C3=O)N1CCOCC1
active: HT29 colon 0.235% | SK-MEL-5 melanoma 0.765% | LOX IMVI melanoma -16.8% | CAKI-1 renal -22.9% | CCRF-CEM leukemia 5.19% | MOLT-4 leukemia -14.9%
inactive: HCT-15 colon 49.2% | SNB-75 CNS 87% | SNB-19 CNS 47.3% | U251 CNS 33.9% | PC-3 prostate 26.5% | SK-MEL-2 melanoma 72.5% | EKVX NSCLC 77.7% | SN12C renal 57.1% | UO-31 renal 29.6% | TK-10 renal 70.7% | ACHN renal 29.4% | A498 renal 26.9%

COc1cc(NC(C)CN(CC(C)C)C(C)C)c2ncccc2c1 (stereo not given)
inactive: HCT-15 colon 101% | HT29 colon 97.5% | SNB-75 CNS 80.4% | SNB-19 CNS 116% | U251 CNS 100% | PC-3 prostate 80.5% | UACC-62 melanoma 106% | LOX IMVI melanoma 94.7% | SK-MEL-28 melanoma 122% | SK-MEL-2 melanoma 113% | EKVX NSCLC 105% | SN12C renal 104% | UO-31 renal 87.6% | TK-10 renal 120% | ACHN renal 99.3% | CAKI-1 renal 98.6% | A498 renal 97.6% | CCRF-CEM leukemia 114% | MOLT-4 leukemia 96.6%

O=C(Nc1ccc(/C=C2\SC(=O)N(Cc3ccc(OC(F)(F)F)cc3)C2=O)cc1)c1ccc(Cl)c([N+](=O)[O-])c1
inactive: HCT-15 colon 72.5% | HT29 colon 11.3% | SNB-75 CNS 85.5% | SNB-19 CNS 36.8% | UACC-62 melanoma 94.4% | LOX IMVI melanoma 73.1% | SK-MEL-28 melanoma 95.5% | SK-MEL-2 melanoma 92.6% | EKVX NSCLC 91.1% | SN12C renal 81.6% | UO-31 renal 67.9% | TK-10 renal 98.5% | ACHN renal 89.3% | CAKI-1 renal 85.7% | A498 renal 82.2% | CCRF-CEM leukemia 77%
active: U251 CNS -18.8% | PC-3 prostate 9.15%

Cc1ccnc2c(OCc3ccccc3)cccc12
inactive: HCT-15 colon 90.3% | HT29 colon 99.4% | SNB-75 CNS 95.4% | SNB-19 CNS 100% | U251 CNS 92.7% | PC-3 prostate 96.8% | UACC-62 melanoma 85.8% | LOX IMVI melanoma 87.4% | SK-MEL-28 melanoma 95.6% | SK-MEL-2 melanoma 105% | EKVX NSCLC 78.6% | SN12C renal 88.8% | UO-31 renal 64.3% | TK-10 renal 102% | ACHN renal 89.3% | CAKI-1 renal 86.1% | A498 renal 90.3% | CCRF-CEM leukemia 108% | MOLT-4 leukemia 98%

Cc1cc(C)c(NC(=O)c2sc3nc4c(cc3c2N)CCCC4)c(C)c1
inactive: HCT-15 colon 32.1% | HT29 colon 13.9% | SNB-75 CNS 18.5% | SNB-19 CNS 43.4% | U251 CNS 27.7% | PC-3 prostate 54% | SK-MEL-5 melanoma 50.1% | LOX IMVI melanoma 37.6% | SK-MEL-2 melanoma 16.8% | EKVX NSCLC 76.7% | SN12C renal 50% | UO-31 renal 62.1% | TK-10 renal 64.7% | ACHN renal 55.8% | CAKI-1 renal 53.1% | A498 renal 12.7% | CCRF-CEM leukemia 20.4% | MOLT-4 leukemia 29.9%

COc1cc2c(cc1-c1c(C)noc1C)ncc1nc(C3CCCCC3)n([C@@H](C)COC(F)F)c12
inactive: HCT-15 colon 20.9% | HT29 colon 13.5% | SNB-75 CNS 31.3% | SNB-19 CNS 45.6% | U251 CNS 47.1% | PC-3 prostate 30.3% | UACC-62 melanoma 21.9% | LOX IMVI melanoma 12.5% | SK-MEL-28 melanoma 45.8% | SK-MEL-2 melanoma 64.4% | EKVX NSCLC 39.2% | SN12C renal 55.3% | UO-31 renal 23.6% | TK-10 renal 28.9% | ACHN renal 37.8% | CAKI-1 renal 26.7% | CCRF-CEM leukemia 46.1% | MOLT-4 leukemia 39.5%
active: A498 renal 1.93%
